TDP1 cell CPT: growth inhibition of DT40 Tdp1-/-;hTDP1 cells with camptothecin (screen for TDP1 inhibitors) | chicken DT40 Tdp1-/-;hTDP1 cells + 20 nM CPT, ATP luminescence, 48 h | Potency, µM (doses to about 46.2 µM), for inactives: at the highest dose activity change, negative = growth inhibition, most hits filed as inhibitors | 12% of 420,000 active; note: potency is the fitted concentration of half-maximal effect; nearly all actives have a fitted effect of over 55% in size
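Cell growth measured by CellTiter-Glo luminescence after a minimum 48 h, 37 C compound exposure with 20 nM CPT in Tdp1-knockout DT40 cells stably expressing hTDP1, seeded 400/well; qHTS titration format.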
DT40 TDP1 no CPT: qHTS for Inhibitors of human tyrosyl-DNA phosphodiesterase 1 (TDP1): qHTS in cells in absence of CPT; DT40 Tdp1-/- hTDP1 cells, no CPT, ATP luminescence, 48 h; Potency, µM (titrated, usually from 46.2 µM), without a hit: top-dose activity change, negative = growth inhibition, most hits filed as inhibitors; 15% of 420,000 active; note: potency is the fitted concentration of half-maximal effect; nearly all actives have a fitted effect of over 55% in size
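Compound effects on proliferation are scored in DT40 Tdp1-/-;hTDP1 cells in the absence of CPT. ATP levels (CellTiter-Glo luminescence) are recorded after a ≥48 hr, 37 °C incubation.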
IL-1B inflam inh: inflammasome signaling inhibition, IL-1 beta readout. THP-1 LPS/ATP IL-1B secretion, AlphaLISA, 16 h; stronger effect = lower value. activity change, % at 57.5 µM. 4.7% of 360,000 active. AID 743279; in the data active = activity change below about -50%; inconclusive = mostly about -30% to -49%
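THP-1 cells pretreated 1 hr with compounds (up to 57.5 uM final), then stimulated with LPS (250 ng/mL final) plus ATP (1.25 mM final); secreted IL-1B measured by AlphaLISA after 16 hr, decreased signal indicating inhibition.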
HT1080NT lethal: kills 2HG-producing HT-1080-NT fibrosarcoma cells; HT-1080-NT fibrosarcoma viability, CellTiter-Glo ATP luminescence, 48 h; Potency, µM (series often up to 46.1 µM), without a hit: at the highest dose activity, negative = less viability, most hits filed as cytotoxic; AID 686970; 1.6% of 360,000 active;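 note: NT is the 2HG producing partner of a matched IDH1 knockdown line; potency is the fitted concentration of half-maximal effect; 0% = DMSO-treated cells and -100% = media-only wells without cells; nearly all actives have a fitted effect of over 55% in size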
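Toxicity toward the 2HG-producing NT line was scored as %Activity, normalised to DMSO and no-cell wells, from CellTiter-Glo luminescence after 48 hours' treatment.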
HT1080 IDH1KD tx: HT-1080 IDH1 knockdown cell toxicity (counter line) | HT-1080 IDH1 knockdown viability, ATP luminescence, 48 h | AID 686971 | Potency, µM (top dose mostly 46.1 µM), without a hit: top-dose activity, negative = toxicity, hits mostly cytotoxic | 2% of 360,000 active;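 note: potency is the fitted concentration of half-maximal effect; 0% = DMSO wells and -100% = cell-free medium wells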
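Viability of IDH1-knockdown HT-1080 fibrosarcoma cells was assessed by CellTiter-Glo after 48 h at 37 °C with titrated compound; concentration-effect curves were classified by fit quality and response size.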
* marks the source's active call; other numbers are inactive results; ? = inconclusive; . = not tested or not shown; ! = not active in a repeat; [ ] = another dose, or the depositor's remark. Compounds with a hit are over-represented: about 19% of the library has one in this group of screens. Unless noted, calls come from the whole dose curve; as a rule, active = well fitted curve in the direction sought with a large enough effect; inconclusive = small, poorly fitted or top-dose-only effect, or another doubt; inactive = no such curve, though single readings can be large; an effect the other way counts as inactive or inconclusive. Unless noted, % is set by controls: 0 for no effect and ±100 for the full control effect.

SMILES	TDP1 cell CPT	DT40 TDP1 no CPT	IL-1B inflam inh	HT1080NT lethal	HT1080 IDH1KD tx
C/C(=N\NC(=O)c1cccnc1)c1ccc(OC2OCCOC2Oc2ccc(/C(C)=N/NC(=O)c3cccnc3)cc2)cc1 (stereo unspecified)	?	21µM*	30	0%	-3%
CCc1nc2c(OCc3ccc(F)cc3)cccn2c1N(C)C(=O)c1ccc(C)cc1	15µM*	?	-4	-20%	-19%
N#Cc1cccc(NC(=O)N2CC[C@@]3(CCCN(S(=O)(=O)c4ccccc4)C3)C2)c1	?	21µM*	.	.	.
CCc1ccc(N2C(=O)CN(Cc3cc(OC)c(OC)c(OC)c3)C2=S)cc1	16µM*	23µM*	-1	-13%	-9%
Cc1ccc(C(=O)c2oc3ccccc3c2NC(=O)c2cc(-c3ccccc3O)n[nH]2)cc1	26µM*	10µM*	-3	16µM*	?
Cc1cccc(C(=O)NNS(=O)(=O)c2ccc(F)cc2)c1O	?	?	-11	-9%	-6%
O=C(CN1CCc2ccccc2C1)Nc1cc(S(=O)(=O)N2CCOCC2)ccc1N1CCCC1	15µM*	?	-19	5%	7%
CCOC(=O)Cn1c2ccccc2n2nc(CCC(=O)O)c(=O)nc12	11%	-10%	-4	15%	?
O=C(CC1NCCNC1=O)Nc1ccc(F)c(Cl)c1 (stereo unspecified)	-7%	-16%	.	.	.
Cc1ccccc1COc1cccn2c(N(C)C(=O)CCC3CCCC3)c(C)nc12	?	23µM*	-57*	?	?
CCC1(c2ccccc2)NC(=O)N(CC(=O)Nc2ccc(S(=O)(=O)NC3=NCCCCC3)cc2)C1=O (stereo unspecified)	0%	1%	2	0%	2%
COc1cc(OC)cc(C(=O)N2CCN(C(=O)c3ccc(-c4ccccc4)cc3)CC2)c1	-22%	?	-68*	-1%	-9%
CN1CCN(C(=O)c2cc3nc(-c4ccco4)cc(C(F)(F)F)n3n2)CC1	9%	-26%	0	1%	-4%
CCOC(=O)c1[nH]c(C=O)c(C(=O)OCC)c1C	0.65µM*	0.65µM*	0	1.6µM*	3.7µM*
COc1ccccc1-c1cnc2c(c1)C(=O)N([C@@H](C)CO)C[C@@H](C)[C@H](CN(C)C(=O)c1cccnc1)O2	-6%	15%	19	5%	6%
NC(=O)c1nnsc1-c1ccco1	-6%	-18%	-12	-1%	1%
CCOC(=O)C1CCCN(C(=O)c2cc(Nc3ccc(OC)c(OC)c3)nc3ccccc23)C1 (stereo unspecified)	?	16µM*	-93*	0%	-12%
CCCN1CCc2c(sc3nc(SCC)n(-c4ccc(OC)cc4)c(=O)c23)C1	?	13µM*	1	7%	-9%
COc1cc(CC(=O)NCC(C)(C)N2CCOCC2)cc(OC)c1OC	-2%	-2%	7	24%	10%
Cc1ccc(NC(=O)Cn2cnc3c(nnn3Cc3ccc(F)cc3)c2=O)cc1	?	-17%	-12	10%	0%
COc1ccc(NC(=O)c2sc3nc4c(cc3c2N)CN(Cc2ccccc2)CC4)cc1	3%	2%	.	.	.
CCOC(=O)c1cccc(Nc2ncnc3ccccc23)c1	?	13µM*	-10	-12%	2%[9.24 µM]
Cc1cccc(CNC(=O)c2cnn(-c3nccc(-c4cc(C)sc4C)n3)c2C)n1	7%[9.04 µM]	-26%	.	.	.
CC1=C(/C=N/Nc2ccc([N+](=O)[O-])cc2[N+](=O)[O-])C(C)(C)CCC1	?	18µM*	11	0%	-9%
CCCc1nnc(NC(=O)CCC(=O)N2CCN(Cc3cc(Cl)ccc3OC)CC2)s1	-27%	?	0	2%	-10%
CCCCCCCCCCCCN1[C@@H](CC(C)=O)c2cc(F)ccc2S1(=O)=O	?	?	0	13%	8%
CNc1cc(C)nc(-n2nc(C)cc2C)n1	5.8µM*	5.2µM*	0	5%	-2%
CC(C)CC(N)c1csc(NC(=O)C(c2ccccc2)c2ccccc2)n1 (stereo unspecified)	18µM*	6.5µM*	-28	7.3µM*	2.9µM*
CC1CCN(c2nc(-c3cccnc3)nc3scc(-c4ccccc4)c23)CC1	?	-17%	81	-10%	4%

Compound activity (PubChem)
